Screens (PubChem)
This is a sample that favours compounds with a hit; in the whole collection about 6.8% have one here.
Pf Dd2 growth – P. falciparum Dd2 growth inhibitors, primary screen, SYBR Green fluorescence, single dose replicates; 72 h; active compounds read low; activity change, % at 10 µM; 94,000 tested, 2.3% active; AID 1159554, 2015; in the data active = activity change below about -80%; inconclusive = no clear call, values can overlap the other calls
T cruzi growth-1 – T. cruzi intracellular proliferation inhibitors, primary screen, cell-based, beta-gal Tulahuen parasites, NIH3T3 host, luminescence; inhibition, % at 8.34 µM; AID 624255, 2012; T. cruzi beta-gal in NIH3T3, GalScreen luminescence, 90 h; 77,000 tested, 5.9% active;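 active = mean inhibition above about 93%, with at least 55% of replicates each passing it, limit read from the data, passing the limit was not always enough; inconclusive = only one of those two conditions holds; inactive = neither condition holds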
C diff growth – C. difficile growth inhibitors, primary screen, HTS; Clostridium difficile clinical isolate growth, OD600, 24 h; active compounds read low; 86,000 tested, 0.25% active; growth activity, negative = inhibition, % at 16 µg/mL (by protocol);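 active = mean growth activity at or below -80% and every replicate also at or below -80%; inconclusive = mean at or below -80% but some replicate above -80%; inactive = mean growth activity above -80%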;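 note: 0% = DMSO wells and -100% = levofloxacin 16 µg/mL wells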
T cruzi growth-2 – T. cruzi intracellular proliferation inhibitors, confirmation, cell-based, NIH3T3 host, beta-gal parasite, luminescence, cherry-pick; shares compounds with T cruzi growth-1; T. cruzi beta-gal in NIH3T3, GalScreen luminescence, 90 h; inhibition, % at 8.35 µM; 5,600 tested, 72% active; AID 651739, 2012;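 active = mean replicate inhibition above about 95% and at least 55% of replicates individually reaching it, limit read from the data; inconclusive = only one of the two criteria is met; inactive = neither criterion is met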
T cruzi growth-3 – inhibitors of intracellular T. cruzi replication, confirmation, NIH3T3 host cells, beta-gal parasites, cherry-pick, set 2 | 5,600 tested, 21% active | T. cruzi beta-gal in NIH3T3, GalScreen luminescence, 90 h | shares compounds with T cruzi growth-1 | inhibition, % at 2.09 µM;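 active = mean inhibition above about 95%, with at least 55% of replicates also reaching it, limit read from the data; inconclusive = meets just one of the two conditions; inactive = meets neither condition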;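 note: plate controls were neutral control median for no effect and positive control median for full effect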
3T3 cytotox – cytotoxicity in mouse NIH/3T3 fibroblasts, confirmation, cytotoxicity control for T. cruzi proliferation inhibitor project, cell-based, cherry-pick, single point; shares compounds with T cruzi growth-1; NIH/3T3 viability, CellTiter-Glo ATP luminescence, 90 h; cytotoxicity (signal decrease), % at 8.35 µM; 5,600 tested, 14% active;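 active = mean signal decrease across replicates above about 35% based on untreated-well scatter, with enough replicates individually passing, limit read from the data; inconclusive = no rule stated though some were filed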;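 note: 0% = median of neutral control wells and 100% = median of positive control wells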
3T3 cytotox 2 – NIH/3T3 fibroblast cytotoxicity, confirmation, cytotoxicity control, cell-based, cherry-pick, single point, set 2; inhibition, % at 24.9 µM; NIH/3T3 viability, CellTiter-Glo ATP luminescence, 90 h; shares compounds with T cruzi growth-1; 5,600 tested, 56% active; AID 651744, 2012;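 active = mean loss of cell viability signal at or above a set limit, and enough replicates individually reaching it; inconclusive = meets only the mean limit or only the replicate share; inactive = meets neither condition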;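 note: 0% = median of neutral control wells and 100% = median of positive control wells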
An asterisk follows results filed as active; ? = inconclusive; / = no result given; + = active, no number.

SMILES	Pf Dd2 growth	T cruzi growth-1	C diff growth	T cruzi growth-2	T cruzi growth-3	3T3 cytotox	3T3 cytotox 2
C[C@H](CO)N1C[C@H](C)[C@@H](CN(C)Cc2ccccc2)Oc2ccc(NC(=O)Nc3cccc4ccccc34)cc2CC1=O	-74	69	5	/	/	/	/
Cc1noc(C)c1NC(=O)N(C)C[C@@H]1Oc2c(NC(=O)C3CCOCC3)cccc2C(=O)N([C@@H](C)CO)C[C@H]1C	17	-4	3	/	/	/	/
Cc1noc(C)c1S(=O)(=O)Nc1ccc2c(c1)C(=O)N([C@@H](C)CO)C[C@H](C)[C@@H](CN(C)Cc1ccc(C(F)(F)F)cc1)OCCCC[C@H](C)O2	-8	103*	/	104*	74	-5	104*
C[C@@H]1CN([C@H](C)CO)C(=O)Cc2cc(NC(=O)CCN3CCOCC3)ccc2O[C@@H]1CN(C)Cc1ccc(-c2ccccc2)cc1	-2	-6	8	/	/	/	/
O=C(c1cccc(F)c1)N1CC(=O)N2[C@@H](CO)[C@H](c3ccc(/C=C/c4ccccc4)cc3)[C@@H]2C1	-27	/	4	/	/	/	/
C[C@@H]1CN([C@H](C)CO)C(=O)c2c(c3ccccc3n2C)-c2ccccc2CO[C@H]1CN(C)S(=O)(=O)c1ccsc1	-86*	107*	-2	105*	63	-28	2
CCCC(=O)N1CC2(C1)CN(Cc1ccncc1)[C@H](CO)c1[nH]c3cc(OC)ccc3c12	-59	/	4	/	/	/	/
COCCN(C[C@H]1N[C@H](CO)[C@@H]1c1ccc(-c2cccc(F)c2)cc1)C(C)=O	-10	87	-4	/	/	/	/
O=C(C1CCCC1)N1CCCCN2[C@H](C1)[C@H](c1ccc(C#CC3CC3)cc1)[C@@H]2CO	12	114*	19	99*	53	8	21
COc1ccc2c3c(n(C)c2c1)[C@H](CO)NCC31CCN(S(=O)(=O)c2ccc(C)cc2)CC1	-72	/	0	/	/	/	/
C[C@@H]1CCCCO[C@@H](CN(C)Cc2ccc(C(F)(F)F)cc2)[C@H](C)CN([C@H](C)CO)C(=O)c2cc(NC(=O)c3ccncc3)ccc2O1	-72	109*	-1	103*	56	13	103*
CNC[C@H]1Oc2cc(C#Cc3ccc(OC)cc3)ccc2S(=O)(=O)N([C@@H](C)CO)C[C@@H]1C	-73	109*	2	103*	94	-4	105*
O=C(C[C@H]1CC[C@@H]2[C@H](COC[C@H](O)CN2C(=O)Nc2ccc(C(F)(F)F)cc2)O1)NCC1CC1	-17	-2	-23	/	/	/	/
C[C@@H]1CCCCO[C@H](CN(C)C(=O)Nc2ccc(F)cc2)[C@@H](C)CN([C@H](C)CO)C(=O)c2cc(NC(=O)Nc3ccc(C(F)(F)F)cc3)ccc2O1	-7	?	4	105*	101*	16	24
Cc1ccc(-c2ccc([C@H]3[C@@H](CO)N4CCCCN(C(=O)Nc5cccc(F)c5)C[C@H]34)cc2)cc1	-27	107*	-96*	109*	115*	119*	105*
COc1cccc(C#Cc2ccc([C@@H]3[C@@H](CO)N4C(=O)CN(C(=O)Cc5ccccc5)C[C@H]34)cc2)c1	-4	/	-1	/	/	/	/
C[C@@H]1CCCCO[C@@H](CN(C)C(=O)Nc2ccc(C(F)(F)F)cc2)[C@H](C)CN([C@@H](C)CO)C(=O)c2cc(NS(=O)(=O)c3ccc(Cl)cc3)ccc2O1	-1	88	4	/	/	/	/
CCCC#Cc1ccc2c(c1)O[C@H](CN(C)C(=O)c1ccccc1)[C@H](C)CN([C@H](C)CO)S2(=O)=O	-66	98*	4	107*	81	-3	58*
CN1CCN(C(=O)C[C@H]2CC[C@H]3[C@H](COc4ccc(NC(=O)c5cscn5)cc4C(=O)N3C)O2)CC1	16	61	2	/	/	/	/
C[C@@H]1CCCCO[C@@H](CN(C)C(=O)Nc2ccc(C(F)(F)F)cc2)[C@@H](C)CN([C@H](C)CO)C(=O)c2cc(NC(=O)Nc3ccc(C(F)(F)F)cc3)ccc2O1	0	116*	5	108*	93	28	?
COc1ccc2c3c([nH]c2c1)[C@H](CO)N(Cc1cccnc1)CC31CCN(C(=O)c2cccnc2)CC1	-21	/	7	/	/	/	/
C[C@H](CO)N1C[C@H](C)[C@@H](CN(C)C(=O)Nc2ccc(C(F)(F)F)cc2)OCCCC[C@H](C)Oc2ccc(NS(=O)(=O)c3cccs3)cc2C1=O	-49	93	-5	/	/	/	/
CCN1[C@@H]2Cn3c(ccc(-c4ccccc4)c3=O)[C@H]1[C@@H](C(=O)NCc1ccccc1)[C@@H]2CO	8	53	-3	/	/	/	/
Cc1cccc(-c2ccc([C@H]3[C@@H](CO)N4CCCCN(Cc5cccnc5)C[C@@H]34)cc2)c1	-9	120*	1	?	74	22	103*
COc1ccc(-c2ccc([C@@H]3[C@@H](CO)N4CCCCN(C(=O)c5ccc(F)cc5)C[C@@H]34)cc2)cc1	22	67	-5	/	/	/	/
SMILES	Pf Dd2 growth	T cruzi growth-1	C diff growth	T cruzi growth-2	T cruzi growth-3	3T3 cytotox	3T3 cytotox 2
COc1cccc(-c2ccc([C@H]3[C@@H](CO)N4CCCCN(Cc5cncnc5)C[C@@H]34)cc2)c1	13	88	-4	/	/	/	/
O=C(c1ccccc1)N1CC[C@@H]2[C@H](CO)Nc3ccc(C#Cc4ccccc4F)cc3[C@@H]21	-30	105*	-34	104*	72	45*	106*
O=C(c1ccccn1)N1CC(=O)N2[C@H](CO)[C@@H](c3ccc(C#CCc4ccccc4)cc3)[C@@H]2C1	?	/	3	/	/	/	/
Cc1cccc(-c2ccc([C@H]3[C@H](CO)N4CCCCN(Cc5ccncc5)C[C@@H]34)cc2)c1	-19	?	-5	101*	47	23	105*
COc1cccc(NC(=O)N(C)C[C@@H]2Oc3cc(C#Cc4ccncc4)ccc3S(=O)(=O)N([C@@H](C)CO)C[C@H]2C)c1	-56	-42	1	/	/	/	/
Cc1ccc(S(=O)(=O)Nc2ccc3c(c2)C(=O)N([C@@H](C)CO)C[C@H](C)[C@@H](CN(C)CC2CC2)OCCCC[C@H](C)O3)cc1	-76	30	2	/	/	/	/
Cc1ccccc1S(=O)(=O)N1CCCCN2[C@@H](CO)[C@H](c3ccc(-c4cccnc4)cc3)[C@@H]2C1	-25	102*	4	102*	71	30	38*
